Growth data for 38 compounds are collected here from PubChem BioAssay (NCI).

Compounds without any hit were thinned out: in the full panel of roughly 83,000, 20% have a hit.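 Plates (96-well) were seeded with cells, treated with compound at one concentration, and incubated for 48 hours before percent growth was determined.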 Unmarked numbers belong to inactive results. Active and inactive are the calls of the source. Rule for the calls: active = growth percent below 10; inactive = the rest.

One experiment deals with PC-3 prostate. Put plainly: NCI-60 one-dose screen, 48 h (100 = growth as untreated, 0 = no growth, -100 = all killed). The settings on record: 10 µM.
On to `CCOC(=O)[C@@H]1[C@H](c2ccccc2)[C@H]([N+](=O)[O-])[C@H](c2cn(-c3ccccc3)nc2C)N1Cc1ccccc1`, for which the growth was 46%.

For the compound `O=S(=O)(NC1c2ccccc2Oc2ccccc21)c1cc(Cl)ccc1Cl`, the growth was 88.9%.

Regarding `O=C(O)CCCCSCCCCC(=O)O`, the growth is 96.8%.

`COc1ccc(OC)c([N+](=O)[O-])c1C=O`: the growth is 92.9%.

Regarding `c1ccc(CC(NCCNC(Cc2ccccc2)c2ccccc2)c2ccccc2)cc1` (stereo unspecified), the growth is 24.2%.

On to `COc1ccc(-c2nsc3c2NC(=O)CC3c2cccc(Cl)c2)cc1` (stereo unspecified), for which the growth is 15.7%.

As for `Oc1ccc(/C=N\Nc2ccccn2)c(O)c1`, the growth is 61.3%.

In the case of `O=c1ccc2nc(-c3ccccc3)nn(-c3ccccc3)c-2c1`, the growth is 43.5%.

As for `COc1ccc2nc(C)cc(Nc3ccc(Cl)cc3)c2c1`, the growth was 100%.

Regarding `COc1c(-c2c3sc(=O)[nH]c3nc3c2c(=O)[nH]n3C(C)C)cc2c(c1OC)OCO2`, the growth is 92.6%.

On to `Fc1cc(-c2ncc(-c3cc(F)c(F)c(F)c3)c(NC3CCCCCC3)n2)cc(F)c1F`, for which the growth was 90.6%.

For the compound `COc1ccc(NC(=O)CCn2cnc3c(cc(-c4ccccc4)n3-c3ccccc3)c2=O)cc1`, the growth was 86.6%.

Consider `N#CCC1CCCC1`, for which the growth is 87.9%.

As to `COc1ccc(-c2nnc(COc3ccc(NC(=O)Nc4cccc(C(F)(F)F)c4)cc3F)o2)cc1`, the growth is 46.5%.

`COc1ccc(/C=C2\SC(=S)N(CCCN3CCOCC3)C2=O)c(OC)c1`: the growth was 93.2%.

Turning to `COc1cc2nc(Sc3sc(N)nc3C)n(-c3ccc(Oc4ccccc4)cc3)c(=O)c2cc1OC`, the growth is 65.2%.

Take `Cc1ccc2oc(=O)cc(/C(=C3/C=CC=N3)c3ccc[nH]3)c2c1`: the growth was 8.12% (active).

`Nc1ccccc1NC(=O)CCCCCCC(=O)Nc1ccc2c(c1)/C(=C/c1ccc[nH]1)C(=O)N2`: the growth is 29%.

For the compound `COc1ccccc1Cn1cc2c(c1-c1ccccc1)CCc1cnoc1-2`, the growth was 29.9%.

For `COc1cc(-c2nc3ccc(C)cc3[nH]2)ccc1OCc1nnc(-c2ccc(CC(C)C)cc2)o1`, the growth was 88.1%.

Take `C[n+]1c(/C=C/c2c[nH]c3ccccc23)ccc2ccccc21`: the growth was 52.1%.

For the compound `COc1cc(Cl)cc(-c2nn(-c3cccc(NC(=O)Nc4cccc(C(F)(F)F)c4)c3)cc2-c2ccncc2)c1`, the growth was -9.92% (active).

Take `COc1cc(/C=C/C(=O)c2cc(-c3ccc(F)cc3)ccc2O)cc(OC)c1OC`: the growth was 54.6%.

Consider `Cc1ccc2c(c1)-c1cc(C)nn1-c1ccc(C#N)cc1O2`, for which the growth was 66.2%.

As for `C=CCNC(=S)NN`, the growth is 58.4%.

With `N/C(=N\O)c1cn(C2OC(CO)C(O)C2O)c2ncnc(N)c12` (stereo unspecified), the growth was 4.66% (active).

Turning to `CC(=O)c1c(O)cc2c3c1OC(C)(C)C1CCC(C)(CC31)O2` (stereo unspecified), the growth was 88.8%.

In the case of `CC(=O)Nc1ccc(Sc2ccc(NC(C)=O)cc2)cc1`, the growth was 65.5%.

For `CC(=O)N(O)c1ccc(/C=C/c2ccccc2)cc1`, the growth was 36.1%.

For the compound `CCOc1nc(-c2ccccc2)cc2c(O)c(C(=O)N/N=C/c3ccc(OC)cc3)[nH]c(=O)c12`, the growth was 88%.

As to `CNC(=S)Sc1ccc([N+](=O)[O-])cc1[N+](=O)[O-]`, the growth was 84.4%.

On to `O=C(COc1ccc(Cl)cc1Cl)Oc1coc(CSc2nc3ccccc3s2)cc1=O`, for which the growth is 106%.

With `COc1ccc(Cn2cc3c(c2-c2ccccc2)CC(C)(C)c2cnoc2-3)cc1`, the growth was 28.8%.

With `Cc1nnc2c3nnc(-c4ccc(Cl)cc4)n3c3ccccc3n12`, the growth was 91.8%.

For the compound `Nc1ccc(Sc2ccc3c4c2cccc4c(=O)n2c4ccccc4nc32)cc1`, the growth was 50.4%.

In the case of `COc1cccc(C(=O)NNc2nc(N3CCN(C4CCCCC4)CC3)nc(N3CCN(C(c4ccccc4)c4ccccc4)CC3)n2)c1`, the growth is 21%.

Consider `Cc1ncc([N+](=O)[O-])n1CCOc1ccc(C(=O)/C=C/c2ccc(C(F)(F)F)cc2)cc1`, for which the growth was 50.6%.

Take `O=C(CCc1ccccc1)N1CCN(C(=O)CCc2ccccc2)CC1`: the growth is 94.3%.

For the next experiment, the system named is SK-MEL-5 melanoma. Described as above. To be noted: 10 µM.
Consider `CCOC(=O)[C@@H]1[C@H](c2ccccc2)[C@H]([N+](=O)[O-])[C@H](c2cn(-c3ccccc3)nc2C)N1Cc1ccccc1`, for which the growth was 76.3%.

On to `O=S(=O)(NC1c2ccccc2Oc2ccccc21)c1cc(Cl)ccc1Cl`, for which the growth was 94.6%.

Regarding `O=C(O)CCCCSCCCCC(=O)O`, the growth was 93.9%.

Regarding `COc1ccc(OC)c([N+](=O)[O-])c1C=O`, the growth was 96.1%.

`c1ccc(CC(NCCNC(Cc2ccccc2)c2ccccc2)c2ccccc2)cc1` (stereo unspecified): the growth is -52.3% (active).

With `COc1ccc(-c2nsc3c2NC(=O)CC3c2cccc(Cl)c2)cc1` (stereo unspecified), the growth is 23%.

With `Oc1ccc(/C=N\Nc2ccccn2)c(O)c1`, the growth is 39.4%.

On to `O=c1ccc2nc(-c3ccccc3)nn(-c3ccccc3)c-2c1`, for which the growth is 19.8%.

Turning to `COc1ccc2nc(C)cc(Nc3ccc(Cl)cc3)c2c1`, the growth was 93.7%.

Regarding `COc1c(-c2c3sc(=O)[nH]c3nc3c2c(=O)[nH]n3C(C)C)cc2c(c1OC)OCO2`, the growth is 102%.

On to `Fc1cc(-c2ncc(-c3cc(F)c(F)c(F)c3)c(NC3CCCCCC3)n2)cc(F)c1F`, for which the growth is 98.1%.

For the compound `COc1ccc(NC(=O)CCn2cnc3c(cc(-c4ccccc4)n3-c3ccccc3)c2=O)cc1`, the growth is 91%.

In the case of `N#CCC1CCCC1`, the growth is 104%.

In the case of `COc1ccc(-c2nnc(COc3ccc(NC(=O)Nc4cccc(C(F)(F)F)c4)cc3F)o2)cc1`, the growth was 78.8%.

On to `COc1ccc(/C=C2\SC(=S)N(CCCN3CCOCC3)C2=O)c(OC)c1`, for which the growth was 90%.

`COc1cc2nc(Sc3sc(N)nc3C)n(-c3ccc(Oc4ccccc4)cc3)c(=O)c2cc1OC`: the growth is 76.8%.

Take `Cc1ccc2oc(=O)cc(/C(=C3/C=CC=N3)c3ccc[nH]3)c2c1`: the growth is -59.2% (active).

As for `Nc1ccccc1NC(=O)CCCCCCC(=O)Nc1ccc2c(c1)/C(=C/c1ccc[nH]1)C(=O)N2`, the growth was 55.1%.

As to `COc1ccccc1Cn1cc2c(c1-c1ccccc1)CCc1cnoc1-2`, the growth is 18.1%.

As to `COc1cc(-c2nc3ccc(C)cc3[nH]2)ccc1OCc1nnc(-c2ccc(CC(C)C)cc2)o1`, the growth is 85.7%.

In the case of `C[n+]1c(/C=C/c2c[nH]c3ccccc23)ccc2ccccc21`, the growth was 59.2%.

Consider `COc1cc(Cl)cc(-c2nn(-c3cccc(NC(=O)Nc4cccc(C(F)(F)F)c4)c3)cc2-c2ccncc2)c1`, for which the growth was 5.3% (active).

On to `COc1cc(/C=C/C(=O)c2cc(-c3ccc(F)cc3)ccc2O)cc(OC)c1OC`, for which the growth was 48.1%.

With `Cc1ccc2c(c1)-c1cc(C)nn1-c1ccc(C#N)cc1O2`, the growth is 75.9%.

Regarding `C=CCNC(=S)NN`, the growth is 99.5%.

Turning to `N/C(=N\O)c1cn(C2OC(CO)C(O)C2O)c2ncnc(N)c12` (stereo unspecified), the growth is -43% (active).

In the case of `CC(=O)c1c(O)cc2c3c1OC(C)(C)C1CCC(C)(CC31)O2` (stereo unspecified), the growth was 83.1%.

Consider `CC(=O)Nc1ccc(Sc2ccc(NC(C)=O)cc2)cc1`, for which the growth was 105%.

As for `CC(=O)N(O)c1ccc(/C=C/c2ccccc2)cc1`, the growth was 73.7%.

Consider `CCOc1nc(-c2ccccc2)cc2c(O)c(C(=O)N/N=C/c3ccc(OC)cc3)[nH]c(=O)c12`, for which the growth was 53.5%.

With `CNC(=S)Sc1ccc([N+](=O)[O-])cc1[N+](=O)[O-]`, the growth was 44.8%.

On to `O=C(COc1ccc(Cl)cc1Cl)Oc1coc(CSc2nc3ccccc3s2)cc1=O`, for which the growth is -78% (active).

As for `COc1ccc(Cn2cc3c(c2-c2ccccc2)CC(C)(C)c2cnoc2-3)cc1`, the growth was 13.1%.

For the compound `Cc1nnc2c3nnc(-c4ccc(Cl)cc4)n3c3ccccc3n12`, the growth was 99.7%.

`Nc1ccc(Sc2ccc3c4c2cccc4c(=O)n2c4ccccc4nc32)cc1`: the growth is 39.4%.

`COc1cccc(C(=O)NNc2nc(N3CCN(C4CCCCC4)CC3)nc(N3CCN(C(c4ccccc4)c4ccccc4)CC3)n2)c1`: the growth was -85.1% (active).

With `Cc1ncc([N+](=O)[O-])n1CCOc1ccc(C(=O)/C=C/c2ccc(C(F)(F)F)cc2)cc1`, the growth is 78.4%.

Consider `O=C(CCc1ccccc1)N1CCN(C(=O)CCc2ccccc2)CC1`, for which the growth is 105%.
